79 compounds from PubChem BioAssay AID1307 (SRMLSC, 2008) can be followed below.

Fewer than 10 of roughly 1,200 compounds were called active. A selection follows. Potency and affinity values are given separately. Unmarked numbers belong to inactive results.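 How the source made its calls: active means inhibition reaching a set limit at one or more tested concentrations; inactive means inhibition under that limit at every dose.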

This assay can be described thus: yeast RAM network inhibitors, dose response, S. cerevisiae (AID 1307).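 Further: 0% = DMSO vehicle wells and 100% = 10 µM 1-NA-PP1 control; higher inhibition means more yeast growth since RAM block rescues cells from 5-FOA.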 The conditions noted are these: S. cerevisiae RAM network URA3 reporter, 5-FOA growth OD615, active compounds read high, yeast express analog-sensitive mutant Cbk1 kinase; at 100 µM unless noted.
On to `CCCCc1ccc(-c2csc(/C(C#N)=C/c3ccc(C)o3)n2)cc1`, for which the max inhibition was 4.24%.
`CCC(C)c1ccc(NC(=S)NCc2ccccc2OC)cc1` (centres undefined): the max inhibition was 5.65%.
With `CCCCC(=O)Nc1ccccc1C(=O)OCC(=O)c1ccc2c(c1)OCCO2` the figure was 2.31% [at 0.196 µM]; with `CCOC(=O)N1CCC(N(CCN(C)C)C(=S)Nc2cccc(SC)c2)CC1`, 2.41% [at 0.782 µM]; with `CCCN(CCC)c1nc2ccccc2nc1C(C#N)C(=O)OC(C)COC` (centres undefined), 2.6%.
The same measure for `Cc1ccc(-c2ccc(C(=O)NCc3ccccc3)o2)c2ccccc12`: 3.65%.
The same measure for `CC(C)Oc1cccc(C(=O)NC(=S)Nc2cccc(C(F)(F)F)c2)c1`: 2.41% [at 0.782 µM]; for `O=C(CN(C(=O)CSc1nnc(COc2ccccc2)o1)c1ccc(F)cc1)NC1CCCC1`: 2.82%.
As for `Cc1ccccc1OCCC(=O)Nc1cccc(S(=O)(=O)Nc2ccccc2Cl)c1`, the max inhibition was 2.67% [at 0.196 µM].
With `O=S(=O)(NCCSCc1ccc(Cl)cc1Cl)c1ccc2c(c1)OCCO2` the figure was 2.05% [at 12.5 µM]; with `CCCCCOP(=O)(OCCCCC)C1(NS(=O)(=O)c2ccccc2)C=CC(=O)c2ccccc21` (centres undefined), 2.83%; with `COc1ccccc1OCC(=O)Nc1ccc(CSc2ccccc2)cc1C`, 1.56% [at 25 µM].
As for `Cc1ccc(-n2c(SCC(=O)Nc3cccc(S(=O)(=O)NC4=NCCCCC4)c3)nc3ccccc3c2=O)cc1C`, the max inhibition was 11%.
The same measure for `CC(C)=CCC/C(C)=C/Cc1c(O)ccc(C(=O)/C=C/c2ccc(O)cc2)c1O`: 5.39%; for `CCOc1ccc2nc(SCC(=O)c3ccccc3)sc2c1`: 3% [at 0.196 µM]; for `COc1ccc(/C=C2\SC(=S)N(CC(=O)OCC(=O)Nc3ccc([N+](=O)[O-])cc3OC)C2=O)cc1`: 8.9%.
With `C=CCc1cccc(/C=N/NC(=O)C(C)Nc2ccc(C)cc2)c1O` (centres undefined) the figure was 2.46% [at 0.782 µM].
The same measure for `CCOc1cccc(-c2csc(C3COc4ccccc4O3)n2)c1` (centres undefined): 5.04% [at 50 µM].
Consider `COc1ccc2c(C)cc(SCC(=O)c3ccc4c(c3)OCO4)nc2c1`, for which the max inhibition is 4.01%.
With `FC(F)(F)c1nc(N2CCN(c3ccccc3)CC2)nc2c1CCCCC2`, the max inhibition was 3.63%.
As to `CCOC(=O)c1c(C)[nH]c(C)c1C(=O)COC(=O)/C=C/c1ccc(Cl)cc1`, the max inhibition is 2.07% [at 0.391 µM].
The same measure for `CCSC1=N/C(=C\c2ccc(-c3ccccc3[N+](=O)[O-])o2)C(=O)S1`: 5.47% [at 25 µM]; for `CC1CCCN(C(=O)C(C)Sc2nc(-c3ccccc3)cc(C(F)(F)F)n2)C1` (centres undefined): 3.6% [at 25 µM].
With `CCc1ccc(OCC(=O)N2c3ccccc3CCc3ccccc32)cc1` the figure was 2.64% [at 3.125 µM]; with `Fc1ccc(CSc2nnc(Cc3sc(-c4ccccc4)nc3-c3ccccc3)o2)cc1`, 5.66%; with `O=C(Nc1ccccc1)C1=C[C@H](C2CCCCC2)C[C@H](OCc2ccc(CO)cc2)O1`, 4.12%.
With `CCCNS(=O)(=O)c1ccc(CCC(=O)Nc2cc(Cl)ccc2Oc2ccccc2)cc1` the figure was 1.73%; with `Cc1cccc(NC(=O)/C(C#N)=C/c2ccc(Sc3ccccc3)o2)c1C`, 10.5%; with `CC(C)Oc1ccccc1OCCCCn1cnc2ccccc2c1=O`, 2.35% [at 6.25 µM].
Regarding `Cc1ccc(-c2csc(N(CC3CCCO3)C(=O)c3ccco3)n2)cc1` (centres undefined), the max inhibition was 1.93% [at 12.5 µM].
The same measure for `OCCNc1nc(SCc2ccccc2)nc2sc3c(c12)CCC3`: 1.56% [at 3.125 µM].
With `Cc1cc(NC(=O)CSc2nc3ccsc3c(=O)n2Cc2ccccn2)n[nH]1` the figure was 2.41% [at 12.5 µM]; with `COC(=O)c1cc2c(ccn2-c2ccc(F)cc2)n1Cc1ccc(OC)cc1`, 5.52% [at 50 µM]; with `CCC1(C)CC(CCNS(=O)(=O)c2ccc(C)cc2)(c2ccc(C)cc2)CCO1` (centres undefined), 3.04%.
The same measure for `Cn1c(N=Nc2ccc(N3CCOCC3)cc2)[n+](C)c2ccccc21`: 25%; for `Cc1ccc(SCCNC(=S)Nc2ccc(C)c(C)c2)cc1`: 4.41% [at 12.5 µM].
`Brc1ccc(CSc2nnc(Cc3c[nH]c4ccccc34)o2)cc1`: the max inhibition is 3.66%.
The same measure for `CCOCCOC(=O)C(C)Oc1ccc(Oc2nc(Cl)ccc2Cl)cc1` (centres undefined): 2.21% [at 25 µM].
Consider `CCOc1nc(-c2ccccc2)ccc1-c1noc(COc2ccccc2)n1`, for which the max inhibition was 3.61% [at 50 µM].
Consider `Cc1ccccc1OCC(=O)OCC(=O)c1ccc(OCc2ccccc2)cc1`, for which the max inhibition is 4.85% [at 50 µM].
Take `COc1ccccc1C(NC(=O)C1CCCCC1)c1c(O)ccc2ccccc12` (centres undefined): the max inhibition is 5.27%.
With `CCCCC1(Cc2cccc([N+](=O)[O-])c2)C(=O)N(c2ccccc2)N(c2ccccc2)C1=O`, the max inhibition is 4.01% [at 50 µM].
With `O=C(COC(=O)CCCNC(=O)c1ccc(Cl)cc1)Nc1cc(Cl)c(Cl)cc1Cl` the figure was 3.97% [at 50 µM]; with `COc1ccc(C(=O)/C=C/Nc2ccc(S(=O)(=O)Nc3ncccn3)cc2)cc1`, 7.67%; with `CCCCOc1ccc(S(=O)(=O)Nc2cc(OC)ccc2OC)cc1`, 3.71% [at 25 µM].
With `COc1cc2c(=O)n(Cc3ccco3)c(=O)n(CC(=O)c3ccc(Br)cc3)c2cc1OC`, the max inhibition was 3.72% [at 0.196 µM].
With `Cc1ccc(SCC(=O)Nc2ccc(F)cc2[N+](=O)[O-])cc1C` the figure was 2.24%; with `COc1cc(/C=N/Nc2ccc(Cl)cc2)ccc1OC(=O)c1cccs1`, 2.6% [at 0.391 µM].
Turning to `COc1ccc(-c2nc(-c3ccc(O)cc3O)cs2)cc1OC`, the max inhibition is 5.02% [at 3.125 µM].
The same measure for `CCOC(=O)c1cc(C#N)c(Oc2cccc(C(F)(F)F)c2)nc1-c1ccccc1`: 2.36%; for `CC(=O)Nc1ccc(-c2cc(-c3ccc(NC(C)=O)cc3)nc(-c3ccc(NC(C)=O)cc3)n2)cc1`: 13.5%.
With `COc1ccc(C(=O)NNC(=O)C(Cc2ccc(O)cc2)NC(=O)c2ccccc2NC(=O)c2ccc(OC)cc2)cc1` (centres undefined) the figure was 3.19%; with `COC(=O)[C@H](Cc1ccccc1)NC(=O)[C@@]1(C)C[C@@H]1[C@@H](NC(=O)OCc1ccccc1)c1ccccc1`, 5.9%; with `O=C(CCC(=O)c1ccc(Oc2ccccc2)cc1)Nc1cccc(Cl)c1Cl`, 3.23% [at 25 µM].
In the case of `COc1cccc(/C=C(/C(=O)OCC(=O)NC2CCCC(C)C2C)c2ccccc2)c1` (centres undefined), the max inhibition is 7.65% [at 50 µM].
In the case of `Cc1ccc(C(=O)C(OC(=O)CCC(=O)Nc2cccc(C)c2)c2ccccc2)cc1` (centres undefined), the max inhibition was 5.19%.
With `CCOC(=O)c1ccc(COC(=O)c2ccc3c(c2)-c2ccccc2C3=O)cc1` the figure was 5.23% [at 25 µM]; with `CCOC(=O)C1CCN(S(=O)(=O)C(F)(F)c2nc3ccccc3s2)CC1`, 2.1% [at 0.391 µM].
The same measure for `Clc1ccc(-c2nnc(CSc3nnc(-c4cccs4)o3)o2)cc1`: 2.52% [at 3.125 µM]; for `CCSC1=N/C(=C/c2ccsc2)C(=O)N1c1ccccc1`: 3.18%.
Consider `CCCNC(=O)c1ccccc1NC(=O)c1ccc(CSc2ccccc2)cc1`, for which the max inhibition is 5.46% [at 50 µM].
With `Cc1ccc(C2=NN(Cc3nnc(-c4ccccc4)o3)C(=O)SC2)cc1` the figure was 3.29%; with `O=C(NCc1ccccc1)c1ccc(S(=O)(=O)N2CCCc3ccccc32)cc1`, 2.24%; with `O=[N+]([O-])c1ccc(N/N=C/c2sc(N3CCOCC3)nc2-c2ccccc2)c(S(=O)(=O)Nc2ccc(Cl)cc2)c1`, 8.74%.
The same measure for `CN(C)S(=O)(=O)c1ccc2[nH]cc(/C=C/c3nc4ccccc4c(=O)n3-c3ccccc3)c2c1`: 10.9%; for `CN(C)c1nc(SCCOC(=O)COc2ccc(Cl)cc2Cl)nc(N(C)C)n1`: 1.44% [at 0.782 µM]; for `O=C(c1cccs1)n1nc(-c2ccc(Cl)cc2)nc1NCc1ccco1`: 2.48%.
As to `O=C(C(Sc1ccccc1)c1ccccc1)N1CCN(c2ccccc2)CC1` (centres undefined), the max inhibition is 2.99% [at 3.125 µM].
The same measure for `CCOC(=O)c1c(NC(=S)Nc2ccc(OC)cc2)sc2c1CCCCC2`: 3.37% [at 1.563 µM]; for `O=C(/C=C/c1ccc(-c2ccccc2)o1)c1ccccc1`: 5.06%; for `O=C(Cn1cc(C(=O)c2ccco2)c2ccccc21)NC1CCCCC1`: 3.76% [at 0.391 µM].
`O=C1CCC(/C=C/c2ccccc2)=NN1Cc1ccc(Cl)c(Cl)c1`: the max inhibition was 3.06%.
With `C=CCO/N=C(/C)c1c(O)c(CC)c(-c2ccccc2)n(-c2ccccc2)c1=O` the figure was 2.56% [at 0.391 µM]; with `CCOC(=O)c1cccc(NC(=O)CSc2nnc(COc3ccccc3C)o2)c1`, 2.04% [at 50 µM]; with `Cc1c(NC(=S)NC(=O)Cc2ccccc2)cccc1C(=O)O`, 2.43% [at 0.196 µM].
`COc1cc(NC(=O)c2ccc3c(c2)OCO3)c2ncccc2c1`: the max inhibition was 4.22%.
With `C/C(=N\OC(=O)c1ccc(OC(C)C)cc1)c1ccc(C)c(C)c1` the figure was 3.12%.
With `Cc1ccc(N(CCCCN2C(=O)c3ccccc3C2=O)C(=O)c2cccs2)cc1`, the max inhibition is 4.25%.
`Cc1ccc(S(=O)(=O)N2c3cc(C)ccc3OCC2C(C)(C)C)cc1` (centres undefined): the max inhibition is 3.04%.
